# Records with an inconclusive call do not appear. Activity calls are given as the source filed them. The calls were made as follows, unless noted: active = hit-call score of the fitted dose curve at least 0.9, where 1 is the maximum; inconclusive = response in the unintended direction; inactive = score below 0.9.
# Tests used:
# [1] = CEETOX_H295R_TESTO_noMTC: CeeTox H295R High-throughput Steroidogenesis Assay for Testosterone (TESTO), maximum tolerated concentration (MTC) filtered results only (AID 2283924; active = hit-call score of the fitted dose curve at least 0.9, where 1 is the maximum; inactive = score below 0.9); conditions: actives raise or lower the signal
# Method in brief: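 H295R cells prestimulated 48 h with 10 uM forskolin, then exposed 48 h to chemicals in 0.1% DMSO final. Testosterone in medium quantified by MTBE extraction and HPLC-MS/MS; bidirectional fit versus DMSO, concentrations […] filtered by MTT-based maximum tolerated concentration.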
# [2] = TOX21_PR_BLA_Followup_Antagonist_viability: Viability Assessment in the Tox21 HEK293 Progesterone Receptor (PR) Antagonism Beta-lactamase Follow-Up Assay (AID 2283936);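 also: hits lower the luminescence signal meaning cytotoxicity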
# Method in brief: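 PR-UAS-bla HEK293T cells (3,000/well, 2% charcoal-stripped FBS) given compound plus R5020 agonist, 16 h at 37C. CellTiter-Glo added after bla read, 30 min at room temperature; luminescence loss indicates cytotoxicity.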
# PGR (gene 5241) = PGR (gene 5241) (UniProt P06401); assay: TOX21_PR_LUC_Followup_Antagonist: Tox21 HEK293 Progesterone Receptor (PR) Antagonism Luciferase Follow-Up Assay (AID 2283938);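 also: curve fitted upward as signal gain over DMSO baseline despite antagonist label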
# Method in brief: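 Luminescence from ONE-Glo reagent, measured after 30 min at room temperature, served as readout. Cells (HEK293 carrying PR-A-luc) had been treated 16 h at 37C with DMSO-dissolved compounds. Activity was fitted against DMSO controls.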
# [3] = TOX21_PR_LUC_Followup_Antagonist_viability: Viability Assessment in the Tox21 HEK293 Progesterone Receptor (PR) Antagonism Luciferase Follow-Up Assay (AID 2283940)
# Method in brief: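 Multiplexed viability counter-screen: after 5 days in charcoal-stripped-FBS medium, HEK293-PR-A-luc cells are plated, pinned with DMSO-dissolved compounds for 16 h at 37C, and ATP content is quantified luminescently via CellTiter-Glo.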
# [4] = TOX21_TR_RXR_BLA_Agonist_Followup_viability: Viability Assessment in the Tox21 Thyroid Hormone Receptor beta Retinoid X Receptor alpha (RXRa) Agonism Beta-lactamase (BLA) Follow-Up Assay (AID 2283970)
# Method in brief: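 Cells: HEK293T RXRa-UAS-bla, 2,500/well; medium phenol red-free DMEM + 2% charcoal-stripped FBS; 16h, 37C/5% CO2; qHTS concentration series. Read: CellTiter-Glo luminescence (ATP); bidirectional fit, DMSO = baseline.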
# [5] = target: Thyroid hormone receptor alpha (Rattus norvegicus) + Thyroid hormone receptor beta (Rattus norvegicus) (UniProt P18113+P63059); assay: TOX21_TR_LUC_GH3_Antagonist_Followup: Tox21 GH3 Thyroid Hormone Receptor Antagonism Luciferase Follow-Up Assay (AID 2283942)
# Method in brief: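 Confirmatory qHTS, antagonist mode: T3 (1.0 nM final) + test cpd, 15 conc, 92 uM–5nM final, GH3 rat pituitary line, 24 h, 37C. Luc reporter, RLU vs DMSO.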
# THRA (gene 7067) [6] = target: THRA (gene 7067) (UniProt P10827); assay: TOX21_TRA_COA_Antagonist_Followup_ratio: Tox21 Thyroid Hormone Receptor alpha Antagonism through Coactivator Recruitment Follow-Up Assay, Ratio (AID 2283953)
# Method in brief: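 520:495 nm emission ratio (excitation 340 nm) reports fluorescein-SRC-2 peptide recruitment to GST-TRα LBD by TR-FRET with Tb anti-GST antibody. Values were normalized to DMSO (0%) and T3 control wells (100%); loss of signal indicated antagonism.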
# THRB (gene 7068) [7] = target: THRB (gene 7068) (UniProt P10828); assay: TOX21_TRB_BLA_Antagonist_Followup_ratio: Tox21 Thyroid Hormone Receptor beta Antagonism Beta-lactamase (BLA) Follow-Up Assay, Ratio (AID 2283958)
# Method in brief: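 HEK293T TRb-bla (GAL4 DBD + hTRβ LBD), 2% cs-FBS phenol red-free DMEM, 5 h attach; cpds 11-pt triplicate, 18 h 37C; CCF4-AM 2 h RT; 460/530 ratio vs DMSO; CellTiter-Glo viability same wells.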
# [8] = TOX21_TRB_BLA_Antagonist_Followup_viability: Viability Assessment in the Tox21 Thyroid Hormone Receptor beta Antagonism Beta-lactamase (BLA) Follow-Up Assay (AID 2283961)
# Method in brief: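 Viability read as CellTiter-Glo ATP luminescence (loss of signal = cytotoxicity) in the same plates as the TRβ-bla readout. TRβ-LBD/GAL4 UAS-bla HEK293T cells were exposed to compounds, 11 concentrations in triplicate, for 18 h at 37C/5% CO2.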
# THRB (gene 7068) [9] = target: THRB (gene 7068) (UniProt P10828); assay: TOX21_TRB_COA_Antagonist_Followup_ratio: Tox21 Thyroid Hormone Receptor beta Antagonism through Coactivator Recruitment Follow-Up Assay, Ratio (AID 2283967)
# Method in brief: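 Test compound was incubated with 5.0 nM GST-TRβ LBD in 0.10% BSA. Then 200 nM fluorescein-SRC-2 peptide and 2 nM terbium anti-GST antibody were added. TR-FRET (520:495 nm) was measured and normalized to DMSO and T3 controls.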
# [10] = target: Retinoic acid receptor RXR-alpha (Homo sapiens) (UniProt P19793); assay: TOX21_TR_RXR_BLA_Antagonist_Followup_ratio: Tox21 Thyroid Hormone Receptor beta Retinoid X Receptor alpha (RXRa) Antagonism Beta-lactamase (BLA) Follow-Up Assay, Ratio (AID 2283972)
# Method in brief: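 Beta-lactamase reporter readout as cleaved/uncleaved substrate ratio (460:530 nm) after 2 h substrate loading at room temperature. GAL4-RXRa bla HEK293T cells were exposed 16 h at 37C to 11-point compound series; loss of signal scored against DMSO baseline.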
# THRA (gene 7067) [11] = target: THRA (gene 7067) (UniProt P10827); assay: TOX21_TRA_COA_Agonist_Followup_ratio: Tox21 Thyroid Hormone Receptor alpha Agonism through Coactivator Recruitment Follow-Up Assay, Ratio (AID 2283948; active = hit-call score of the fitted dose curve at least 0.9, where 1 is the maximum; inactive = score below 0.9)
# Method in brief: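 GST-TRa LBD 2.5 nM + 0.10% BSA + cpd; add fluorescein-SRC-2 200 nM, Tb-anti-GST 2 nM. TR-FRET ex 340, em 520/495 ratio. Norm: DMSO 0%, T3 100%; gain-of-signal fit.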
# THRB (gene 7068) [12] = target: THRB (gene 7068) (UniProt P10828); assay: TOX21_TRB_BLA_Agonist_Followup_ratio: Tox21 Thyroid Hormone Receptor beta Agonism Beta-lactamase (BLA) Follow-Up Assay, Ratio (AID 2283954)
# Method in brief: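 Human TRβ LBD–GAL4 DBD fusion in GeneBLAzer UAS-bla HEK293T cells; 11 concentrations in triplicate, 18 h at 37°C/5% CO2, T3 as agonist control. CCF4-AM substrate 2 h at room temperature; 460:530 nm ratio fitted for gain of signal versus DMSO.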
# THRB (gene 7068) [13] = target: THRB (gene 7068) (UniProt P10828); assay: TOX21_TRB_COA_Agonist_Followup_ratio: Tox21 Thyroid Hormone Receptor beta Agonism through Coactivator Recruitment Follow-Up Assay, Ratio (AID 2283963; active = hit-call score of the fitted dose curve at least 0.9, where 1 is the maximum; inactive = score below 0.9)
# Method in brief: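 Signal is the 520/495 nm emission ratio (excitation 340 nm), scaled between DMSO-only wells as 0% and T3 wells as 100%. It reflects fluorescein-labeled SRC-2 peptide recruitment to GST-TRβ ligand-binding domain detected via terbium anti-GST antibody.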
# [14] = target: Retinoic acid receptor RXR-alpha (Homo sapiens) (UniProt P19793); assay: TOX21_TR_RXR_BLA_Agonist_Followup_ratio: Tox21 Thyroid Hormone Receptor beta Retinoid X Receptor alpha (RXRa) Agonism Beta-lactamase (BLA) Follow-Up Assay, Ratio (AID 2283968)
# Method in brief: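 HEK293T RXRa-bla, qHTS; cpd 11-pt conc. in triplicate, 16 h 37C/5% CO2; CCF4-AM 2 h RT; ratio 460:530 nm; agonist direction vs DMSO; 9-cis retinoic acid as positive control.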
# [15] = CCTE_Harrill_HTTr_Viability_DMEM_6hr: (Pilot) CCTE's 6-hour Cell Viability Assessment for the High-Throughput Transcriptomics (HTTr) Platform, in MCF-7 cells cultured in DMEM + 10% fetal bovine serum, Harrill Lab (AID 2283973; active = hit-call score of the fitted dose curve at least 0.9, where 1 is the maximum; inactive = score below 0.9)
# Method in brief: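 MCF-7 cells in DMEM + 10% FBS, eight-point dilution series, 6 h exposure. Membrane integrity by propidium iodide exclusion with high-content imaging; bidirectional fit versus DMSO.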
# [16] = CCTE_Harrill_HTTr_Viability_DMEM_12hr: (Pilot) CCTE's 12-hour Cell Viability Assessment for the High-Throughput Transcriptomics (HTTr) Platform, in MCF-7 cells cultured in DMEM + 10% fetal bovine serum, Harrill Lab (AID 2283974; active = hit-call score of the fitted dose curve at least 0.9, where 1 is the maximum; inactive = score below 0.9)
# Method in brief: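 MCF-7 cells in DMEM + 10% FBS exposed 12 h to an eight-point dilution series; membrane integrity scored by propidium iodide exclusion with high-content imaging, bidirectional fitting versus DMSO.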
# Chain of THRB (gene 7068) (P10828 whole entry, looked up, the tested form may be a part): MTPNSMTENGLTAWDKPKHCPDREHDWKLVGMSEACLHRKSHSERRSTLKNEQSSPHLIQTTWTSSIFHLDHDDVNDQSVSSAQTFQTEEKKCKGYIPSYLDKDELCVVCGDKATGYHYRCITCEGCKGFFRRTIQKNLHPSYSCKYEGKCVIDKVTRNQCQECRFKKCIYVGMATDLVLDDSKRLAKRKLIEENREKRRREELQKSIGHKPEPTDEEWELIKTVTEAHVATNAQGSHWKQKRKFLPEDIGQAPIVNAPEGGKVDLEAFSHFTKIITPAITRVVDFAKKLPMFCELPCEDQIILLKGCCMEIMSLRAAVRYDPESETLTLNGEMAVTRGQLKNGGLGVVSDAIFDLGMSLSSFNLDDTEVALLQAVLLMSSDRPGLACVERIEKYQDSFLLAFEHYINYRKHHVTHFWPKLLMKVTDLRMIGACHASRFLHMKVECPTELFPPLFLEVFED
# Chain of THRA (gene 7067) (P10827 whole entry, looked up, the tested form may be a part): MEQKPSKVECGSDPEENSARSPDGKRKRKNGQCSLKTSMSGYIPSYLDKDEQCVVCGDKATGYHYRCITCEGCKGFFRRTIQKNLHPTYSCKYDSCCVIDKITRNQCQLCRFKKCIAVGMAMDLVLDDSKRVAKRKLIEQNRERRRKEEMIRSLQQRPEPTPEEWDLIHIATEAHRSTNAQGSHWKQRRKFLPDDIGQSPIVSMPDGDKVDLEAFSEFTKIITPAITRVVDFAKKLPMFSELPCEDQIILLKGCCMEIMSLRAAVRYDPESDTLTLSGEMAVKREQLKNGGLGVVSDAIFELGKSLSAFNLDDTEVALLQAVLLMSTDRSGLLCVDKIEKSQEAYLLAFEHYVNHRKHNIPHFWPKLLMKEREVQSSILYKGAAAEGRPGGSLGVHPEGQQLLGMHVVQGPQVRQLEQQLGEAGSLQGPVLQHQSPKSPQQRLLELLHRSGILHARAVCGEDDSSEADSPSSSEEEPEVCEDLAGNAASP
# Chain of Retinoic acid receptor RXR-alpha (Homo sapiens) (P19793 whole entry, looked up, the tested form may be a part): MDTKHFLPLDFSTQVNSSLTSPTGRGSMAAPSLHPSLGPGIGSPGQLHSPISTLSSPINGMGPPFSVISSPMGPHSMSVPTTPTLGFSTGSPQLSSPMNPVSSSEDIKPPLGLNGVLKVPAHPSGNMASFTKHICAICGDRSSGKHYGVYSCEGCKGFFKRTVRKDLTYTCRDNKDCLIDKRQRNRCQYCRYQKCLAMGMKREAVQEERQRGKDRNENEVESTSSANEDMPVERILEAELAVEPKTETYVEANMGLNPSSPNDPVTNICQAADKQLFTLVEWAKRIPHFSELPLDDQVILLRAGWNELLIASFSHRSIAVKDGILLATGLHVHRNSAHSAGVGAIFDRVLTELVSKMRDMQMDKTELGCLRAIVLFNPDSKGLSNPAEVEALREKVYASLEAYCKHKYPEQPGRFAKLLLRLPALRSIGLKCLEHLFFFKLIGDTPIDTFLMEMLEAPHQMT
# Chain of PGR (gene 5241) (P06401 whole entry, looked up): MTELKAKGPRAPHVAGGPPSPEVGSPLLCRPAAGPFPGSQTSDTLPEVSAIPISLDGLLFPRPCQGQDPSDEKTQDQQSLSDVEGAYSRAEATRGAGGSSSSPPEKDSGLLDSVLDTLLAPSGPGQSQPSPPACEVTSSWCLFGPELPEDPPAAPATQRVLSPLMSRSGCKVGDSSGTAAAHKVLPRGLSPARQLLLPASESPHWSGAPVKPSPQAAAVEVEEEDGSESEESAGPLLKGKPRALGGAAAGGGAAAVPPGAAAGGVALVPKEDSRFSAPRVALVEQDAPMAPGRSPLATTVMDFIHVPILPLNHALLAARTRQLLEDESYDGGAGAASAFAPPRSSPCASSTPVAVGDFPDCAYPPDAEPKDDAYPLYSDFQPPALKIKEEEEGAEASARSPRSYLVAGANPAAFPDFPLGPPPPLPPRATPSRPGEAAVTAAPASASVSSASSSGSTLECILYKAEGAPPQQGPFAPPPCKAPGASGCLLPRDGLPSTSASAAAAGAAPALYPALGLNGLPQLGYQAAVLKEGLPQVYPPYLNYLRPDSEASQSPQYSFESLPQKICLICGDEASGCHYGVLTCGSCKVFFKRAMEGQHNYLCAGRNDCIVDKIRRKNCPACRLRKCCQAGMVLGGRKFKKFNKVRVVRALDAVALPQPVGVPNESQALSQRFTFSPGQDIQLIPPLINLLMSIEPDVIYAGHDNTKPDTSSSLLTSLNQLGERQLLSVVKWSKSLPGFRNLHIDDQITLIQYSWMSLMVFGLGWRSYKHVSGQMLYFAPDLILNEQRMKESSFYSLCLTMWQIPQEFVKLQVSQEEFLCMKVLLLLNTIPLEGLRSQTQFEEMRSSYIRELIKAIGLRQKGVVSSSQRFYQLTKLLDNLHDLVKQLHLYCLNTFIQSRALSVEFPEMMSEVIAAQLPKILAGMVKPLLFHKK
smiles,measurement,setting,value
O=C(O)c1ccccc1C(=O)OCc1ccccc1,outcome,[1],inactive
Cc1ccc2oc(CN(Cc3ccccc3)C(=O)Nc3c(F)cc(F)cc3F)c(-c3ccc(Cl)cc3)c2c1,outcome,[2],inactive
same,AC50,PGR (gene 5241),1.09 µM (active)
C[C@]12CC[C@@H]3c4ccc(O)cc4CC[C@H]3[C@@H]1CCC2=O,outcome,[2],inactive
same,outcome,[3],inactive
O=C(O)Cc1cc(I)c(Oc2ccc(O)c(I)c2)c(I)c1,outcome,[3],inactive
same,outcome,[4],inactive
COc1cc(C(=O)NC2CCN(C)CC2)ccc1Nc1ncc2c(n1)N(C1CCCC1)CC(F)(F)C(=O)N2C,AC50,[5],16.4 µM (active)
same,outcome,THRA (gene 7067) [6],inactive
same,AC50,THRB (gene 7068) [7],3.69 µM (active)
same,AC50,[8],46.7 µM (active)
same,outcome,THRB (gene 7068) [9],inactive
same,outcome,[10],inactive
O=C1O[C@H]([C@@H](O)CO)C(O)=C1O,outcome,THRA (gene 7067) [11],inactive
same,outcome,THRB (gene 7068) [12],inactive
same,outcome,THRB (gene 7068) [13],inactive
same,outcome,[14],inactive
CC1(C)NC(=O)N(c2ccc([N+](=O)[O-])c(C(F)(F)F)c2)C1=O,outcome,[15],inactive
same,outcome,[16],inactive
